The list is not random: actives were taken first. Their share in the collection is about 19%.
HT1080 IDH1KD tx = HT-1080 IDH1 knockdown cell toxicity (counter line). HT-1080 IDH1 knockdown viability, ATP luminescence, 48 h. Potency, µM (titrated, usually from 46.1 µM), without a hit: at the top dose activity, negative = toxicity, most hits filed as cytotoxic. actives 2% (n = 360,000);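 note: potency is the fitted concentration of half-maximal effect; 0% = DMSO wells and -100% = cell-free medium wells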
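Assay cells: HT-1080 with IDH1 knockdown, 750 per well, RPMI/5% FBS. Exposure: 48 h at 37 °C following 2 h pre-incubation. Read: CellTiter-Glo luminescence; fitted concentration-response, curve class assigned.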
IL-1B inflam inh = inflammasome signaling inhibition, IL-1 beta readout; actives 4.7% (n = 360,000); THP-1 LPS/ATP IL-1B secretion, AlphaLISA, 16 h; stronger effect = lower value; AID 743279; activity change, % at 57.5 µM; in the data active = activity change below about -50%; inconclusive = mostly about -30% to -49%
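Secreted IL-1B measured by AlphaLISA bead assay after 16 h compound exposure of THP-1 cells; compounds (final up to 57.5 uM) added 1 h before LPS (250 ng/mL) and ATP (1.25 mM) stimulation; lower signal means less secretion.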
DT40 TDP1 CPT = growth inhibition of DT40 Tdp1-/-;hTDP1 cells with camptothecin (screen for TDP1 inhibitors). chicken DT40 Tdp1-/-;hTDP1 cells + 20 nM CPT, ATP luminescence, 48 h. Potency, µM (top dose mostly 46.2 µM), for inactives: at the top dose activity change, negative = growth inhibition, usual class: inhibitors. actives 12% (n = 420,000); note: potency is the fitted concentration of half-maximal effect; nearly all actives have a fitted effect of over 55% in size
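Chicken DT40 Tdp1-/- cells complemented with human TDP1, 400 cells/well, exposed to compounds plus 20 nM camptothecin for at least 48 h at 37 C; viability read as ATP content by CellTiter-Glo luminescence.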
HT1080-NT tox = kills 2HG-producing HT-1080-NT fibrosarcoma cells. Potency, µM (top dose mostly 46.1 µM), for inactives: at the top dose activity, negative = less viability, usual class: cytotoxic. HT-1080-NT fibrosarcoma viability, CellTiter-Glo ATP luminescence, 48 h. actives 1.6% (n = 360,000). AID 686970;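 note: NT is the 2HG producing partner of a matched IDH1 knockdown line; potency is the fitted concentration of half-maximal effect; 0% = DMSO-treated cells and -100% = media-only wells without cells; nearly all actives have a fitted effect of over 55% in size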
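Viability of the 2HG-overproducing fibrosarcoma line after 48 hours of compound exposure at 37 degrees C was determined by luminescence with CellTiter-Glo, and concentration-effect curves were then fitted and categorized.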
TDP1 cell noCPT = qHTS for Inhibitors of human tyrosyl-DNA phosphodiesterase 1 (TDP1): qHTS in cells in absence of CPT. DT40 Tdp1-/- hTDP1 cells, no CPT, ATP luminescence, 48 h. Potency, µM (top dose mostly 46.2 µM), inactives show at the highest dose activity change, negative = growth inhibition, actives largely listed as inhibitors. actives 15% (n = 420,000); note: potency is the fitted concentration of half-maximal effect; nearly all actives have a fitted effect of over 55% in size
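Luminescent ATP content (CellTiter-Glo) served as the growth readout. Knockout chicken DT40 cells expressing human TDP1 were exposed to compounds without camptothecin for a minimum 48 hr at 37 °C.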
Numbers without * were called inactive; u = inconclusive; x = no result shown; [ ] = remark or other dose. Unless noted, calls come from the whole dose curve; as a rule, active = well fitted curve in the direction sought with a large enough effect; inconclusive = small, poorly fitted or top-dose-only effect, or another doubt; inactive = no such curve, though single readings can be large; an effect the other way counts as inactive or inconclusive. Unless noted, % is set by controls: 0 for no effect and ±100 for the full control effect.

SMILES	HT1080 IDH1KD tx	IL-1B inflam inh	DT40 TDP1 CPT	HT1080-NT tox	TDP1 cell noCPT
CC1CNC(=S)N(c2ccc(F)cc2)C1=O (centres undefined)	14%	-6	-5%	-9%	-1%
Cn1c2ccccc2c(=O)c2c(=O)n(C3CCCCC3)c(-c3ccco3)nc21	-1%	5	23µM*	-1%	u
O=C(Cn1cnc2onc(-c3ccc(F)cc3)c2c1=O)Nc1ccc(F)c(Cl)c1	x	x	9.2µM*	x	u
COc1cc2ncnc(NCCCN3CCOCC3)c2cc1OC	0%	-2	6%	9%	4%
Cc1ccc(NS(=O)(=O)c2ccc3c(c2)NC(=O)CCS3)c(Br)c1	-26%	64	u	-29%	-18%
COc1ccc(OC)c(CNC(=O)CCCn2c(=O)c3cccn3c3cccnc32)c1	x	x	3%	x	-22%
O=C(NCc1ccc(F)cc1)C1(c2cccs2)CCOCC1	0%	-2	-21%	2%	-22%
Cc1ccc(-n2nc3c(=O)n(CC(=O)NCCC(C)C)nc(C)c3c2C)cc1	x	x	-6%	x	3%
COc1ccc(C(=O)NNC(=O)c2snnc2C)cc1	17%	x	7%	2%	-12%
CC1CCCN(Cc2cn3c(-c4cccc(Br)c4)nnc3s2)C1 (centres undefined)	x	x	23µM*	x	u
O=C(NC(c1ccccc1)c1cnccn1)C1CCN(CCCOc2ccccc2)CC1 (centres undefined)	15%	-10	-1%	0%	-26%
COc1cc(CCc2ccccc2)c(C(=O)O)c(O)c1C/C=C(/C)CCC=C(C)C	u	35	u	u	16µM*
CCn1c(SCC(=O)NCc2ccco2)nc2ccccc2c1=O	1%	0	-4%	3%	-1%
CCOc1ccccc1NC(=O)c1ccc2c(Cl)c3c(nc2c1)CCCC3	x	x	u	x	23µM*
CCC(CO)Oc1cc(NC(=O)Cc2ccccc2)c2ncn(C(C)C)c2c1 (centres undefined)	0%	-14	-22%	5%	u
O=[N+]([O-])c1ccccc1S(=O)(=O)Oc1ccccc1/C=N/n1cnnc1	-6%	20	u	-19%	16µM*
N#Cc1ccc(OCC(=O)NC2CCCCCC2)cc1	11%	-7	1%	3%	-22%
CCN(CC)S(=O)(=O)c1ccc(NC(=S)NC(=O)C2CCC2)cc1	-10%	-17	18µM*	-12%	u
COc1ccc(NC(=S)Nc2ccc(F)cc2)cc1	2%	-13	u	3%	26µM*
CCn1cc(C(=O)N[C@@H](CCSC)C(=O)NCCCn2ccnc2)c(=O)c2cc3c(cc21)OCO3	-1%	18	2%	13%	3%
Cc1ccc(-c2[nH]c(-c3ccc(Cl)cc3)nc2SCC(=O)NCC2CCCO2)cc1 (centres undefined)	0%	0	u	14%	4.1µM*
Cc1ccc2[nH]c(C)cc(=S)c2c1	23µM*	-69*	13µM*	u	16µM*
Cc1ccc(S(=O)(=O)N(CC(=O)N2CCCC2)C2CCCCC2)cc1	2%	-19	-29%	0%	u
CC(=O)Nc1ccc(S(=O)(=O)Nc2ccc3c(c2)OCCO3)cc1Cl	u	17	u	-5%	7.3µM*
COc1ccc2c(c1)CCc1c(C(=O)Nc3c(C)nn(Cc4ccc(Cl)c(Cl)c4)c3C)noc1-2	x	x	12µM*	x	13µM*
SMILES	HT1080 IDH1KD tx	IL-1B inflam inh	DT40 TDP1 CPT	HT1080-NT tox	TDP1 cell noCPT
COc1ccccc1Nc1nc(-c2cccc([N+](=O)[O-])c2)cs1	-13%	-25	u	1%	u
Cc1ccc(S(=O)(=O)NC(=O)Nc2c(C)cccc2C)cc1	6%	16	7%	8%	3%
COc1ccc(-c2ccnc(-n3ncc(C(=O)NCc4cccnc4)c3C3CC3)n2)cc1F	x	x	-9%[9.04 µM]	x	16µM*
COC(=O)c1ccccc1N=Nc1c(N)n[nH]c1N	0%	-60*	-1%	3%	-19%
CC(=O)c1ccc(OCC(C)Oc2ccc(C#N)cc2)cc1 (centres undefined)	-12%	5	u	0%	23µM*
CC1CCC(N(CCCN)Cc2ccco2)CC1C (centres undefined)	-15%	u	29µM*	-7%	21µM*

Screens (PubChem BioAssay)
